High-throughput results (PubChem)
Rows were chosen to be rich in hits. Some 7.2% of all compounds tested hit in one or more screens of this group.
VLA-4 inh: inhibition in a human VLA-4 binding assay; P13612; VLA-4 expressing cells, ligand binding flow cytometry; inhibition, % (about 7 µM as worked out from the volumes in the protocol); actives 0.2% (n = 330,000); in the data active = inhibition above about 50%
ALR inh: blocks human ALR sulfhydryl oxidase activity | P55789 | purified ALR, DTT oxidation, H2O2 HRP-luminol luminescence | inhibition, % (no concentration beside the values) | actives 3.8% (n = 290,000) | AID 485317;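 active = mean replicate inhibition above about 79%, with every replicate also reaching it, limit read from the data; inconclusive = only one of the two criteria met; inactive = mean below limit and not every replicate reaching it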
Target sequence (P55789 whole entry, looked up): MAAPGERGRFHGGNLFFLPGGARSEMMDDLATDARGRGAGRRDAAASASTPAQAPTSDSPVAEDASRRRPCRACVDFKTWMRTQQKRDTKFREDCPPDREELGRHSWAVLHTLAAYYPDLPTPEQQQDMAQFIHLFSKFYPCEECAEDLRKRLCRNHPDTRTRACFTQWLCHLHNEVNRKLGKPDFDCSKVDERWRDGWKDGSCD
Bfl-1 A1 inh: inhibitors of the anti-apoptotic protein A1, read as caspase activation. MEF A1-2A-BIM cells, Caspase-Glo 3/7 luminescence, 3 h; percent of clofoctol response, vehicle zero. caspase activation, % (test concentration not listed). actives 0.066% (n = 330,000). AID 2462;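 active = over half of replicate activation scores above 10%, or exactly half above 10 with the replicate mean above 10; inconclusive = replicate mean below 10 yet half the replicates above 10; inactive = over half of replicates below 10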
AHR act: activators of human aryl hydrocarbon receptor; AHR-responsive luciferase reporter cells, luminescence; actives 2.5% (n = 320,000); P35869; AID 2796; activation, % at 5 µM; in the data active = activation above about 47%
SUMO Mot1 rescue: inhibitors of SUMOylation pathway: yeast Mot1-301 growth rescue; actives 1% (n = 320,000); S. cerevisiae Mot1-301 growth rescue, ATP luminescence, 38.5C; percent above DMSO median, 100 means doubled; growth rescue, % at 18.8 µM; AID 2716;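 active = every valid replicate shows activation above 250% relative to neutral control wells; inactive = the rest, any valid replicate at or below 250%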
Efflux pump mplx: antifungal efflux pump inhibition, Nile Red retention | inhibition, % at 10 µM | S. cerevisiae Candida pump triplex | actives 0.44% (n = 330,000) | AID 485275;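 active = plate passing quality check with inhibition over a set limit, or well fluorescence over plate mean plus 4 SD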;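 also: Nile Red retained in pooled yeast measured as flow cytometry median fluorescence; higher means more Nile Red kept so more efflux inhibition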
AHR act confirm: confirmation of human aryl hydrocarbon receptor activators; shares compounds with AHR act; human cells, AHR-responsive luciferase reporter, luminescence; activation, % at 9 µM; actives 87% (n = 2,300); in the data active = activation above about 49%;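 also: HepG2 hepatoma cells carrying a DRE-driven firefly luciferase reporter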
PXR counter: counter-screen for AHR activators: human PXR activators; shares compounds with AHR act; actives 88% (n = 2,300); activation, % at 11.6 µM; AID 434939; cell-based PXR reporter, luciferase luminescence; in the data active = activation above about 11%;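 also: human hepatoma DPX-2 cells expressing full-length human PXR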
Target sequence (O75469 whole entry, looked up): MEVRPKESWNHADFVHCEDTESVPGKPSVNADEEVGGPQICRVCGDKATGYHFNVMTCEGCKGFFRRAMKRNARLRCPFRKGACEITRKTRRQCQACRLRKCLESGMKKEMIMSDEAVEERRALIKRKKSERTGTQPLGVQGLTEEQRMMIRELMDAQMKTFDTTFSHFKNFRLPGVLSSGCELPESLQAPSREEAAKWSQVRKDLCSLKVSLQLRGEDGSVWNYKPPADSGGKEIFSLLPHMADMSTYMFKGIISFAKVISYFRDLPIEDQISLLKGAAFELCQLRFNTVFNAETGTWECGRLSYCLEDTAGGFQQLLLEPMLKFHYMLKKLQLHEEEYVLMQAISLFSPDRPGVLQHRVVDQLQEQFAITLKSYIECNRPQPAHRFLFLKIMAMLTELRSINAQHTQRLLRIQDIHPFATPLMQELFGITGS
Each line names hits and unclear results; the compound was inactive in the other large screens (follow-up assays come after a bar, where shown).

CCn1c(C)cc(/C=C2\NC(=O)N(CC(=O)Nc3cccc(C)c3)C2=O)c1C	AHR act 80 | AHR act confirm 78 | PXR counter 16
O=C1Nc2ccccc2/C1=C/c1cccnc1	none
COc1ccc(CN(C)CC(=O)Nc2sc3c(c2C#N)CCC3)c(OC)c1	none
CN(C)CCN(CC1CCCN(Cc2ccccc2F)C1)C(=O)c1ccc(Cl)cc1 (centres undefined)	none (no result: ALR inh)
Cc1ccc(-c2csc(-c3c[nH]c4ccccc34)n2)c(C)c1	AHR act 106 | AHR act confirm 115 | PXR counter 24
Fc1ccc(N2CCN(c3nc(-c4ccco4)cc(C(F)(F)F)n3)CC2)cc1	AHR act 115.1 | AHR act confirm 105.3 | PXR counter 14.2
Cc1nccc(-c2ccc(-n3cnc4ccccc43)cc2)n1	AHR act 83 | AHR act confirm 63
CNC(=O)c1[nH]cnc1C(=O)Nc1cccc(C)c1	AHR act 101 | AHR act confirm 133 | PXR counter 24
COc1ccc(NC(=O)Nc2ccccc2OC)cc1	none
O=C(COc1ccc2c3c(c(=O)oc2c1)CCC3)NCCCN1CCCC1=O	none
CNC(=O)c1[nH]cnc1C(=O)Nc1ccc(OC)cc1	AHR act 126 | AHR act confirm 124 | PXR counter 27
CCCN1C(=O)c2ccccc2NC1c1ccc(Cl)c(Cl)c1 (centres undefined)	none
COC(=O)C(C)Sc1nc2c(c(=O)[nH]c(=O)n2C)n1CCC(C)C (centres undefined)	none
Clc1cccc(-c2nc(-c3ccccn3)no2)c1	AHR act 104 (no result: SUMO Mot1 rescue) | AHR act confirm inactive | PXR counter inactive
CN(C)c1ccc(/C=N\NC(=O)c2csnn2)cc1	AHR act 110.9 (no result: ALR inh) | AHR act confirm 54.5 | PXR counter 10.2
N#Cc1ccsc1NC(=O)CN1CCN(Cc2ccccc2)CC1	none
CCc1cc(C(=O)c2ccc(OC)cc2)c(NC(=O)COCC(=O)O)s1	none (no result: ALR inh)
O=C(NNS(=O)(=O)c1ccc(Cl)cc1)c1sccc1-n1cccc1	none (no result: SUMO Mot1 rescue)
CCOC(=O)C1CCN(C(=O)COC(=O)c2ccccc2C(=O)c2ccc(Cl)cc2)CC1	none
C=CCOn1c(=O)c(-c2ccccc2)[n+]([O-])c2ccccc21	none
Cn1cc(CCNCc2cn[nH]c2-c2ccc(-c3ccccc3)cc2)cn1	none
C=CCn1cc(/C=N/NC(=O)COc2cccc3cccnc23)c2ccccc21	AHR act 82 | AHR act confirm inactive | PXR counter 38
CN(Cc1ccccc1)C(=C(Cl)Cl)C(=C1NCCN1)[N+](=O)[O-]	none
COc1cc(OC)cc(-c2nnc(SCC(=O)N3CCCCC3)o2)c1	AHR act 83 | AHR act confirm inactive | PXR counter 72
O=[N+]([O-])c1ccc(Sc2nc3ccccc3o2)c([N+](=O)[O-])c1	none
CC(C)c1ccc(NC(=O)c2sccc2-n2cccc2)cc1	AHR act 84 | AHR act confirm 113 | PXR counter 46
O=Nc1c(-c2c(O)[nH]c3cc(Br)ccc23)[nH]c2ccccc12	AHR act 133 | AHR act confirm 148 | PXR counter 22
NC(=O)c1ccc(NC(=O)c2cccc3c2OCCCO3)cc1	none
CN1C(=S)SC(/[N+]([O-])=C/c2c(F)cccc2Cl)C1(C)C (centres undefined)	none
O=C(N/N=C/c1ccsc1)C1CC1	none (no result: SUMO Mot1 rescue)
COc1cccc(CNC(=O)Cn2ccc([N+](=O)[O-])n2)c1	none
N#Cc1cccc2c1-c1ccccc1/C2=N/NC(N)=S	AHR act 139 (no result: ALR inh) | AHR act confirm 117 | PXR counter 44
CCOC(=O)c1c(C)[nH]c(C(=O)N/N=C\c2ccccc2Cl)c1C	AHR act 81.5 | AHR act confirm 73.3 | PXR counter 14.7
CC1CCCC/C1=N\NC(=S)Nc1cccnc1 (centres undefined)	ALR inh 97.7, AHR act 113.3 | AHR act confirm 73.5 | PXR counter 12.0
NC(Cc1ccccc1)C(O)(c1ccccc1)c1ccccc1 (centres undefined)	none
NC(=S)N/N=C/c1ccc(-c2cccc([N+](=O)[O-])c2)o1	none
CC(C)(C)NC(=O)NCc1cccnc1	none
COc1ccc(S(=O)(=O)Nc2cc3c(C(C)=O)c(C)oc3c3ccccc23)cc1	AHR act 92 | AHR act confirm 76 | PXR counter 255
c1ccc(-c2n[nH]c(-c3ccccn3)n2)cc1	AHR act 90 (no result: ALR inh) | AHR act confirm 81 | PXR counter 24
Cc1nn(C(=O)c2nn(C)cc2Cl)c(C)c1Br	none
CNC1(C(N)=O)CCNCC1	none
CCOc1cccc(/C=C/c2ccc3cccc(O)c3n2)c1O	AHR act 96 | AHR act confirm 109 | PXR counter inactive
CCCc1ccc(-c2c(C)sc(N)c2C#N)cc1	ALR inh 92, AHR act 97 | AHR act confirm 104 | PXR counter 13
COc1ccc(C2C(C#N)=C(N)N3C(=C2C#N)Sc2ccccc23)cc1 (centres undefined)	none
Nc1c(C(=O)N/N=C/c2ccc(Cl)cc2)cnn1-c1ccccc1	none
O=C(CC1Nc2cccc3cccc(c23)NC1=O)Nc1ccc(F)cc1 (centres undefined)	AHR act 98 | AHR act confirm 104 | PXR counter 92
Cc1nc(N2CCOCC2)c2oc3ccccc3c2n1	AHR act 100 | AHR act confirm 92 | PXR counter 24
COc1ccc(-c2cc(-c3ccccc3)n[nH]2)c(O)c1	AHR act 125 | AHR act confirm 73 | PXR counter 17
COc1ccc(NC(=O)c2nc[nH]c2C(=O)NCCCCCNC(=O)OC(C)(C)C)cc1	AHR act 133 | AHR act confirm 141 | PXR counter 30
O=C(CSc1nc(=O)n(CCCN2CCOCC2)c2c1CCCC2)Nc1ccccc1Cl	none
COc1cc2c(cc1OC)/C(=C/c1ccc(Br)cc1)C(=O)OC2	AHR act 85 | AHR act confirm 60 | PXR counter 15
COC(=O)Cc1ccc(N(Cc2ccccc2F)S(=O)(=O)c2ccc(Cl)cc2)cc1	none
O=C(NCC(=O)N1CCCCCCC1)c1ccc(Br)o1	none
Cc1nc(NC2=NCN(CCCN3CCOCC3)CN2)nc2c(C)cccc12	AHR act 125 (no result: SUMO Mot1 rescue) | AHR act confirm 74
CC(NC(=O)c1cc(F)c(F)c(F)c1F)c1ccc(-n2ccnc2)cc1 (centres undefined)	AHR act 96 | AHR act confirm 50 | PXR counter 18
